Inconclusive results are not listed. The source made the active and inactive calls. The calls were made as follows: active = hit-call score of the fitted dose curve at least 0.9, where 1 is the maximum; inconclusive = response in the unintended direction; inactive = score below 0.9.

Sequence of human Peroxisome Proliferator-activated Receptor alpha (PPARa), PPARA (gene 5465) (Q07869 whole entry, looked up): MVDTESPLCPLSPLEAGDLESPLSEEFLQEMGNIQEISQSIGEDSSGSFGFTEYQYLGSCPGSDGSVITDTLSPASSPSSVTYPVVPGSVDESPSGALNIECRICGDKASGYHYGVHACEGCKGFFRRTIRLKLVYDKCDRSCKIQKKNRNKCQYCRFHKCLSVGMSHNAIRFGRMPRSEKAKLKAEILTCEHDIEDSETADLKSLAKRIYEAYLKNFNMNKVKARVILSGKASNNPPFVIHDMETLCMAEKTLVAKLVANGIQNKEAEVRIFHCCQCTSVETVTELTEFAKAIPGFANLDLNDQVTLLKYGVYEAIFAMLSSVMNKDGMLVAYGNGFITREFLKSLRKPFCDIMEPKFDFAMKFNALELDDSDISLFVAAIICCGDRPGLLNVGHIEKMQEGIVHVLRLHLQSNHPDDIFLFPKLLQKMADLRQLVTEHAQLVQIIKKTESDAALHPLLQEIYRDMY

The experiment deals with human Peroxisome Proliferator-activated Receptor alpha (PPARa), PPARA (gene 5465) (UniProt Q07869). The experiment can be described thus: ERF_US_NR_hPPARA: Eurofins (ERF) Nuclear Receptor (NR) Cell Based Protein-Protein Interaction LeadHunter Assay for human Peroxisome Proliferator-activated Receptor alpha (PPARa) Agonism. On the procedure:
ERF_US_NR_hPPARA is a cell-based, single-readout assay that uses extracted gene-proteins […]. Measurements were taken 5 hours after chemical dosing in a 384-well plate. See PPARalpha Human NHR Cell Based Agonist Protein-Protein Interaction Assay, DiscoverX.ERF_US_NR_hPPARA is an assay component calculated from theERF_US_NR_hPPARA assay. It is designed to measure radioligand binding using a type of binding reporter as detected by scintillation counting with radiometry technology.Data from the assay component ERF_US_NR_hPPARA was analyzed at the assay endpoint, ERF_US_NR_hPPARA, in the positive analysis fitting direction relative to DMSO as the negative control and baseline of activity. Using a type of binding reporter, gain-of-signal activity can be used to understand changes in binding as they relate to gene PPARA. To generalize the intended target to other relatable targets, this assay endpoint is annotated to the nuclear receptor intended target family, where the subfamily is non-steroidal.
Cells were seeded in a total volume of 20 uL into white walled, 384-well microplates and incubated at 37C overnight prior to testing.Briefly, intermediate dilution of sample stocks was performed to generate 5X sample in assay buffer. 5 uL of 5X sample was added to cells and incubated at 37C for 300 minutes. Final assay vehicle concentration was 1%. The results are expressed as a percent efficacy of the control ligand.
For the compound `O=C(O)C(F)(F)OC(F)(F)C(F)(F)OC(F)(F)F`, the outcome was inactive.

Turning to `O=S(=O)(O)C(F)(F)C(F)(F)C(F)(F)C(F)(F)C(F)(F)C(F)(F)F`, the compound was called inactive. Broadly, the AC50 is the midpoint of the concentration-response curve, whichever way the signal moves. Turning to `O=C(CC(=O)C(F)(F)C(F)(F)C(F)(F)F)c1cccs1`, the concentration at half-maximal activity (AC50) was 12.6 µM (active). Regarding `O=C(O)C(F)(F)C(F)(F)C(F)(F)C(F)(F)C(F)(F)C(F)(F)C(F)(F)C(F)(F)Cl`, the compound was classed as inactive. Take `O=C(O)C(F)(F)C(F)(F)C(F)(F)C(F)(F)C(F)(F)C(F)(F)C(F)F`: the call was inactive. As for `CN(CCOc1ccc(CC2SC(=O)NC2=O)cc1)c1ccccn1` (centres undefined), the compound was called inactive. On the same count and under the same terms, for `O=C(O)C(F)(F)C(F)(F)C(F)(F)C(F)(F)C(F)(F)C(F)(F)C(F)(F)F` the value was “inactive”; for `O=S(=O)(O)C(F)(F)C(F)(F)C(F)(F)C(F)(F)C(F)(F)C(F)(F)C(F)(F)C(F)(F)F`, “inactive”. In the case of `CC(C)(Oc1ccc(C(=O)c2ccc(Cl)cc2)cc1)C(=O)O`, the AC50 was 50 µM (active).

The values above are taken from PubChem BioAssay AID2284384 (EPA ToxCast).
